The source of these data is PubChem BioAssay AID624296 (National Center for Advancing Translational Sciences (NCATS), 2012).

The campaign covered roughly 350,000 compounds. About 9,900 (2.8%) were called active. Entries that show only a call come without a potency. Not shown: some 15% with an inconclusive outcome. Calls come from the whole dose curve; as a rule, active = well fitted activation curve with a large enough effect; inconclusive = small, poorly fitted or top-dose-only effect; inactive = no such curve, though single readings can be large or run the other way. This excerpt belongs to a sample that is enriched for actives.
Potency is the fitted concentration of half-maximal effect.

The nature of this test: A quantitative high throughput screen for small molecules that induce DNA re-replication in MCF 10a normal breast cells. Note: nearly all actives have a fitted effect of over 50% in size. The conditions noted are these: MCF 10A DNA re-replication, Hoechst nuclear intensity, 48 h; series mostly up to 46.1 µM. From the text: H Molecular Libraries Probe Production Network [MLPCN]
NIH Chemical Genomics Center [NCGC]
Assay Provider: Melvin DePamphilis, NICHD, NIH
Eukaryotic cells normally restrict genome duplication to once per cell division. When this process is aberrant, DNA re-replication occurs when cells reinitiate DNA replication before the first round of replication is complete. DNA re-replication induces the DNA damage response, arrests cell proliferation, and triggers apoptosis. The cell cycle components cyclin A, Cdt-1, Cdc6 and geminin are critical regulators of this process and their misregulation results in DNA re-replication in normal and cancer cells. To identify compounds that induce re-replication in normal cells, an image-based assay was used to measure DNA content of nuclei, as detected by the fluorescent DNA binding dye, Hoechst. Cell nuclei were imaged by a fluorescence scanning plate imager and compounds that induce DNA re-replication were identified by the increase of nuclei with elevated fluorescence intensity
For screening, 250 cells in 5 uL/well were dispensed into black clear 1536-well plates (Aurora) using a solenoid-based dispenser. Following transfer of 23 nL compound or DMSO vehicle by a pin tool, the plates were incubated 48 hr at 37 C and 5% CO2. After addition of 1 uL/well Hoescht stain, the plates were incubated 40 min at 37 C, 5% CO2 and total intensity of fluorescent objects (nuclei) were enumerated by an Acumen Explorer Ex3 (TTP LabTech) fluorescence scanning plate imager (405 nm excitation, 500-530 nm emission).
Keywords: NIH Roadmap, MLPCN, MLI, MLSMR, qHTS, NCGC, DNA replication, cancer
In the case of `CCOC(=O)c1c(N)n(Cc2ccccc2)c2nc3ccccc3nc12`, the Potency entry was “inactive”. For `CC[N+]1(CCOC(=O)C(O)(c2ccccc2)c2ccccc2)CCCCC1` the value was “inactive”; for `Brc1cc(Br)c(Oc2cc(Br)c(Br)cc2Br)cc1Br`, 14.6 µM (active). Regarding `NC(=O)Cn1cc(C(=O)c2ccccc2F)c2ccccc21`, the Potency is 0.58 µM (active). In the case of `O=c1c2ccccc2nc(-c2ccco2)n1-c1ccc(Br)cn1` it was “inactive”; in that of `CC1CNCCN1c1ccc(Cl)cc1` (stereo not given), “inactive”; in that of `CC1([N+](=O)[O-])COP(=O)(Nc2ccc(F)cc2)OC1` (stereo not given), “inactive”.

With `c1ccc2sc(SNC3CCCCC3)nc2c1`, the Potency result was “inactive”.

`CCOC(=O)C1(c2ccccc2)CCN(CC(O)c2ccc(NC(C)=O)cc2)CC1` (stereo not given): the Potency entry was “inactive”.

Regarding `O=c1[nH]c(CN2CC=C(c3ccccc3)CC2)nc2scc(-c3cccs3)c12`, the Potency was 25.9 µM (active). With `O=C(N/N=C/c1ccc([N+](=O)[O-])o1)c1cc([N+](=O)[O-])cc([N+](=O)[O-])c1O`, the Potency entry is “inactive”. In the case of `C/C(=N/O)c1ccc2ccc3ccccc3c2c1` it was 25.9 µM (active); in that of `COc1cc(OC)cc(C2(C#N)CCN(C)CC2)c1`, “inactive”; in that of `Cc1cc(-c2ccc(N)c(C)c2)ccc1N`, “inactive”. Regarding `C[C@@H]1C[C@@H]2O[C@H]2/C=C\C=C\C(=O)Cc2c(Cl)c(O)cc(O)c2C(=O)O1`, the Potency is 9.2 µM (active).

As for `CC[C@]1(C(=O)OC)[C@H]2C(=O)N(Cc3ccccc3)C(=O)[C@H]2[C@H]2CN=C(SCc3ccc(C#N)cc3)N21`, the Potency result is “inactive”. For `CCOC(=O)CC(SP1(=S)OCC2(CCCCO2)C(C2CCCCO2)O1)C(=O)OCC` (stereo not given) the value was “inactive”; for `C[C@]12CCC3C(CC[C@H]4[C@H](O)[C@H](O)CC[C@]34C)C1CCC2=O` (stereo not given in full), “inactive”.

Regarding `O=C1NC(=O)C(Cc2ccccc2)C(=O)N1`, the Potency entry was “inactive”.

As for `CCc1ccc(OCC(=O)N2CCN(CC(=O)Nc3ccccc3Cl)CC2)cc1`, the Potency result is “inactive”. Regarding `c1ccc(C(CN2CCCCC2)c2ccccc2)cc1`, the Potency entry is “inactive”. In the case of `COc1ccc2cc1Oc1ccc(cc1)C[C@H]1c3cc(c(OC)cc3CCN1C)Oc1c(O)c(OC)cc3c1[C@H](C2)N(C)CC3` it was 20.6 µM (active).

Consider `CCC1(c2ccccc2)C(=O)NC(=O)N(C)C1=O` (stereo not given), for which the Potency entry was “inactive”. For `COc1ccc2c3c1O[C@H]1C[C@@H](O)C=C[C@@]31CCN(C)C2` the value was “inactive”.

For the molecule `CNC(C)[C@@H](O)c1ccccc1` (stereo not given in full), the Potency entry was “inactive”. For `O=c1c2ccccc2nc(/C=C/c2ccco2)n1-c1ccccc1O` the value was 23.1 µM (active). On to `Cn1cc(C(=O)OCC(=O)N2CCCC2)c2ccccc21`, for which the Potency entry was “inactive”.

For the molecule `Oc1ccc2c3c1OC1[C@H](O)CC[C@@]4(O)[C@@H](C2)N(CC2CC2)CC[C@]314` (stereo not given in full), the Potency result is “inactive”. In the case of `CC1CCCN1CCC(C(N)=O)(c1ccccc1)c1ccccc1` (stereo not given) it was “inactive”. As to `CCC(=O)OC(Cc1ccccc1)(c1ccccc1)C(C)CN(C)C` (stereo not given), the Potency result is “inactive”.

As for `C=C(C)C1(CCCC)C(=O)NC(=S)NC1=O`, the Potency entry is “inactive”.

As to `C/C(CCc1c[nH]c2ccccc12)=N\O`, the Potency result is “inactive”. For `COc1c(O)ccc2c1-c1c3c(cc4c1C(C2)N(C)CC4)OCO3` (stereo not given) the value was “inactive”; for `Cc1cccc([C@H](C)c2cnc[nH]2)c1C`, “inactive”; for `CCN1C(=O)NC(=O)C2(CCCC2)C1=O`, “inactive”.

As for `CNCC[C@H](Oc1ccc(C(F)(F)F)cc1)c1ccccc1`, the Potency entry was “inactive”. For `Cc1cc2ccccn2c1C(C[N+](=O)[O-])c1c(F)cccc1Cl` (stereo not given) the value was 3.26 µM (active); for `O=[N+]([O-])c1cnc2ccc3ccccc3c2c1`, “inactive”.

`CN1CCCC(=C(c2cccs2)c2cccs2)C1`: the Potency result is “inactive”. For `COC1=C[C@@H]2[C@@H]3Cc4ccc(OC)c(O)c4[C@]2(CCN3C)CC1=O` the value was “inactive”; for `CCNc1nc2[nH]c(=O)c3c(c2s1)OC(N)=C(C#N)C3c1cccs1` (stereo not given), “inactive”; for `COC(=O)[C@@H]1C(OC(=O)c2ccccc2)CC2CCC1N2C` (stereo not given in full), “inactive”. In the case of `CC(CC(C#N)(c1ccccc1)c1ccccc1)N1CCCCC1` (stereo not given) it was “inactive”; in that of `COc1cc(Cn2c(N)c(C(=O)NCc3ccco3)c3nc4ccccc4nc32)cc(OC)c1OC`, 2.31 µM (active). As to `Cc1ncsc1CCCl`, the Potency entry was “inactive”. `CCNC[C@H](O)c1cccc(O)c1`: the Potency entry was “inactive”.

In the case of `COc1ccc(C2CC(c3cccs3)=NN2c2nc(C)c(C(C)=O)s2)cc1OC` (stereo not given), the Potency was 3.26 µM (active).

For `Cc1nc2ccccc2c(=O)n1-c1ccc(Cl)cc1Cl`, the Potency entry was “inactive”. With `N#CC1=C(N)Oc2c(c(=O)oc3ccccc23)C1c1ccccc1OC(=O)c1cccs1` (stereo not given), the Potency is 20.6 µM (active).

Consider `CC(=O)OC1C([N+]2(C)CCCCC2)C[C@H]2C3CC[C@H]4C[C@H](OC(C)=O)C([N+]5(C)CCCCC5)CC4(C)C3CCC12C` (stereo not given in full), for which the Potency result is “inactive”. As to `CC(=O)C1(O)CCC2C3CCC4=C(Cl)C(=O)CCC4(C)C3CCC21C` (stereo not given), the Potency entry is “inactive”. On to `CN(C)CC1Oc2ccccc2OC1(O)c1ccccc1` (stereo not given), for which the Potency was 2.59 µM (active). For `CN=C(NC#N)NCCSCc1nc[nH]c1C`, the Potency entry was “inactive”.

Consider `C[C@]12CC[C@H](O)CC1=C([N+](=O)[O-])CC1C2CC[C@@]2(C)C1CC[C@@H]2O` (stereo not given in full), for which the Potency result was “inactive”. As for `Cc1ncc(CC(=O)n2cc(C(=O)c3cc(Cl)ccc3O)cn2)s1`, the Potency was 10 µM (active). For `Nc1ccc(Cc2ccc(N)c(Cl)c2)cc1Cl` the value was “inactive”; for `N#Cc1ccc(Cn2cc(C(=O)c3ccco3)c3ccccc32)cc1`, “inactive”. `COc1ccc2c(c1)NP(=S)(c1ccccc1)N2` (stereo not given): the Potency result is “inactive”.

Take `C[C@]12CCCCC1=CC(=O)C1C2CC[C@@]2(C)C1C[C@@H](F)[C@@H]2O` (stereo not given in full): the Potency entry was “inactive”. As to `c1cc2c(cc1C1OCC3C(c4ccc5c(c4)OCO5)OCC13)OCO2` (stereo not given), the Potency result was “inactive”. With `COc1cc(-n2c(=S)[nH]c3ccc(C)cc3c2=O)c(Cl)cc1Cl`, the Potency is 13 µM (active). For `CCOC(=O)c1c(N)n(CCN2CCOCC2)c2nc3ccccc3nc12` the value was “inactive”; for `CCC1(CC(C)c2ccccc2)C(=O)NC(=O)NC1=O` (stereo not given), “inactive”. In the case of `CCOc1ccc(CN(CCCl)CCCl)cc1C(=O)OC`, the Potency entry is “inactive”. In the case of `C=CCN1CCC23c4c5ccc(O)c4O[C@H]2C(=O)CC[C@@]3(O)C1C5` (stereo not given in full) it was “inactive”.

`CCC(=O)c1ccc(OCC(=O)N2CCN(CC(=O)Nc3ccc(C)cc3)CC2)cc1`: the Potency entry is “inactive”. In the case of `C[C@]12CCC3C(CC[C@H]4[C@H](O)[C@H](O)CC[C@]34C)C1CC[C@@H]2O` (stereo not given in full) it was “inactive”; in that of `Cc1cc(C)c2c(c1)NP(=S)(c1ccccc1)N2` (stereo not given), “inactive”; in that of `CC1C(=O)OC2CCN3CC=C(COC(=O)C(C)(O)C1(C)O)C23` (stereo not given), “inactive”.

In the case of `O=C1NC(=O)C(CCOc2ccccc2)(CCc2ccccc2)C(=O)N1`, the Potency entry was “inactive”.
